Experimental findings from ChEMBL document CHEMBL2218924, “A broad activity screen in support of a chemogenomic map for kinase signalling research and drug discovery” (Biochem J, 2013) are described below.

Test [1] has as its target T1, Muscle, skeletal receptor tyrosine-protein kinase (Homo sapiens) (UniProt O15146).
T1 sequence (whole entry): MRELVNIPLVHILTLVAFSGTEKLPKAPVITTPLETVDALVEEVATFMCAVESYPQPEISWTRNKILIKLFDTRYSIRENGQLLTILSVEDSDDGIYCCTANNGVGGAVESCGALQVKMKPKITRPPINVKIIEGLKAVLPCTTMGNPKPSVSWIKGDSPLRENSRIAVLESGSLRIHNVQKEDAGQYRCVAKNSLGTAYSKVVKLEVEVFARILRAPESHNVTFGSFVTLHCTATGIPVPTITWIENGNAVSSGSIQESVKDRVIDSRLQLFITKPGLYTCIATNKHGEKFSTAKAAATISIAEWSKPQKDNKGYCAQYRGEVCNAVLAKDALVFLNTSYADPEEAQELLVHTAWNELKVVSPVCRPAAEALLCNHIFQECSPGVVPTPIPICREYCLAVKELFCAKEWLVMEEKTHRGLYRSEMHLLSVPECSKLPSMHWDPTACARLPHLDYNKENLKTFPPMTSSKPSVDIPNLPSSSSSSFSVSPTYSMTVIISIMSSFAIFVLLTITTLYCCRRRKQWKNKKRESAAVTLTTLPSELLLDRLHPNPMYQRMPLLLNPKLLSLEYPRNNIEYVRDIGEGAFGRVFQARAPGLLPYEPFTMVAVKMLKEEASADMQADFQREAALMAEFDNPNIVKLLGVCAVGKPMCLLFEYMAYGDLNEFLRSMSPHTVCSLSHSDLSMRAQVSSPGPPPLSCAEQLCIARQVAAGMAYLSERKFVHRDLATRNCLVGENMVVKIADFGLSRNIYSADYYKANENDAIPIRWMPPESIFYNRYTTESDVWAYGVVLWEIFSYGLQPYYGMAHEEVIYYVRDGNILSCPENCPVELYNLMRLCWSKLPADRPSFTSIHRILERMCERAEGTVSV
As to conditions: at 1 µM.

In test [2] the target is T1, Muscle, skeletal receptor tyrosine-protein kinase (Homo sapiens). The conditions noted are these: at 10 µM.
The target of test [3] is T2, Serine/threonine-protein kinase Nek11 (Homo sapiens) (UniProt Q8NG66).
T2 sequence (whole entry): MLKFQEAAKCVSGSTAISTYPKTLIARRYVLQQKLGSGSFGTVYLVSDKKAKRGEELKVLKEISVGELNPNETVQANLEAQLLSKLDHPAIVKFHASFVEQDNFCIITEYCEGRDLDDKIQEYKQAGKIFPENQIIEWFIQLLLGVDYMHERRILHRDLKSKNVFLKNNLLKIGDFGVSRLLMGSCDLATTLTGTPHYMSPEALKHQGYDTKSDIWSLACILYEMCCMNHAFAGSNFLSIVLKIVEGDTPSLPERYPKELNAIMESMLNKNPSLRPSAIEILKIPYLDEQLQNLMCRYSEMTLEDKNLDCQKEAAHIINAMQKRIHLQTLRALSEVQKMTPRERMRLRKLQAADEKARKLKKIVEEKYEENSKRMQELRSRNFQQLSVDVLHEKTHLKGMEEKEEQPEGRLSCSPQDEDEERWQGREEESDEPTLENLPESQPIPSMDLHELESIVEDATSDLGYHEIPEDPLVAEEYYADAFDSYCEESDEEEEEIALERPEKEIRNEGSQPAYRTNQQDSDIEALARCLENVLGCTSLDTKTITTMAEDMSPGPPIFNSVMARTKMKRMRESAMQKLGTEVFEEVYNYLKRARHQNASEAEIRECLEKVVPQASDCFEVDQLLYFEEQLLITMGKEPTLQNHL
As to conditions: at 1 µM.

The target of test [4] is T2, Serine/threonine-protein kinase Nek11 (Homo sapiens). The conditions noted are these: at 10 µM.
For test [5], the target named is T3, Serine/threonine-protein kinase Nek2 (Homo sapiens) (UniProt P51955).
T3 sequence (whole entry): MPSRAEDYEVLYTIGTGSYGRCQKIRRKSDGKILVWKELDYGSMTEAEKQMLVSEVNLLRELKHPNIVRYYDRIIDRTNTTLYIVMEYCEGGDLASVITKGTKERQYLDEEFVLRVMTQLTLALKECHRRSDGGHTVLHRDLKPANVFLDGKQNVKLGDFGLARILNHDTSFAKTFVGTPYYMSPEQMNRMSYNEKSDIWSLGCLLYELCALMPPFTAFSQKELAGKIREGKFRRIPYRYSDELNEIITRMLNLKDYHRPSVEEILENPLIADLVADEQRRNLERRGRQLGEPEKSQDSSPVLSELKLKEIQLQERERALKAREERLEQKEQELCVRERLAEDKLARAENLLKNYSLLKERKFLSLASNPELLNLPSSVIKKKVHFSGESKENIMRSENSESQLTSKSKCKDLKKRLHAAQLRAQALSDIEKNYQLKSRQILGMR
The conditions noted are these: at 10 µM.

Test [6] has as its target T4, Serine/threonine-protein kinase Nek3 (Homo sapiens) (UniProt P51956).
T4 sequence (whole entry): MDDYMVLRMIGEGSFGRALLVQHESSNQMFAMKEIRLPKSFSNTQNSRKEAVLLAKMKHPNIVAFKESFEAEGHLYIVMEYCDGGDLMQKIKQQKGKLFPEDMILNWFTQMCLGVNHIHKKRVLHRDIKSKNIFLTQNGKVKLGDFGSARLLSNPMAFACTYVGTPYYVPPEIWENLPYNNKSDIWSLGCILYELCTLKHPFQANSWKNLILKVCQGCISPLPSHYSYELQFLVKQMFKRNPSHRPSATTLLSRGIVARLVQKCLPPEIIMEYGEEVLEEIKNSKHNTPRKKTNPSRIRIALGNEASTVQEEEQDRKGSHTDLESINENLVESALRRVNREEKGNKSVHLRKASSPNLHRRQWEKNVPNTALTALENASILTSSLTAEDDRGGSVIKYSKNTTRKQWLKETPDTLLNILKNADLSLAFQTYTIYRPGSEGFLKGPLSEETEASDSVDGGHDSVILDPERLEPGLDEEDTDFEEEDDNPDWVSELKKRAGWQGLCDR
As to conditions: at 1 µM.

Test [7] concerns the target T4, Serine/threonine-protein kinase Nek3 (Homo sapiens). As to conditions: at 10 µM.
Test [8] addresses Serine/threonine-protein kinase tousled-like 2 (Homo sapiens) (UniProt Q86UE8). As to conditions: at 1 µM.
Test [9] has the same target. The conditions noted are these: at 10 µM.
Test [10] addresses T5, Testis-specific serine/threonine-protein kinase 1 (Homo sapiens) (UniProt Q9BXA7).
T5 sequence (whole entry): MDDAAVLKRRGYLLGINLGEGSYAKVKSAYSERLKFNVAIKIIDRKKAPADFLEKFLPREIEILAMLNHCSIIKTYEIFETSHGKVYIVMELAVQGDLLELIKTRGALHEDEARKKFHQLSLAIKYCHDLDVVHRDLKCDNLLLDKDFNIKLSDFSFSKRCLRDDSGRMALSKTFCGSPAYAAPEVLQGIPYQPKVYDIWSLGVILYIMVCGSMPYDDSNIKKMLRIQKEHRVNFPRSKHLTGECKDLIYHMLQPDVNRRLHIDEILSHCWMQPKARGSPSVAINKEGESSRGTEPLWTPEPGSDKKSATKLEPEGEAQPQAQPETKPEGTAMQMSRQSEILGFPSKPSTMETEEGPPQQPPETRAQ
As to conditions: at 1 µM.

The target in test [11] is T5, Testis-specific serine/threonine-protein kinase 1 (Homo sapiens). The conditions noted are these: at 10 µM.
In test [12] the target is T6, Testis-specific serine/threonine-protein kinase 2 (Homo sapiens) (UniProt Q96PF2).
T6 sequence (whole entry): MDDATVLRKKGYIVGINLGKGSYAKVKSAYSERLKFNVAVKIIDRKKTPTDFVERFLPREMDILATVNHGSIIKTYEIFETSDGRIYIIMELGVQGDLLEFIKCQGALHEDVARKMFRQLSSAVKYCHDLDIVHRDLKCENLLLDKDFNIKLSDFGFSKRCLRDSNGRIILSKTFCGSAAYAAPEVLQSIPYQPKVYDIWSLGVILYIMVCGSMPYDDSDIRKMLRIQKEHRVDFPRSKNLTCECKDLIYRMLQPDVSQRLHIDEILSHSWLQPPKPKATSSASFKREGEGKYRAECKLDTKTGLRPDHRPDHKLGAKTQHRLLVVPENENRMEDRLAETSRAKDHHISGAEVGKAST
As to conditions: at 10 µM.

The target of test [13] is T7, Tyrosine-protein kinase Tec (Homo sapiens) (UniProt P42680).
T7 sequence (whole entry): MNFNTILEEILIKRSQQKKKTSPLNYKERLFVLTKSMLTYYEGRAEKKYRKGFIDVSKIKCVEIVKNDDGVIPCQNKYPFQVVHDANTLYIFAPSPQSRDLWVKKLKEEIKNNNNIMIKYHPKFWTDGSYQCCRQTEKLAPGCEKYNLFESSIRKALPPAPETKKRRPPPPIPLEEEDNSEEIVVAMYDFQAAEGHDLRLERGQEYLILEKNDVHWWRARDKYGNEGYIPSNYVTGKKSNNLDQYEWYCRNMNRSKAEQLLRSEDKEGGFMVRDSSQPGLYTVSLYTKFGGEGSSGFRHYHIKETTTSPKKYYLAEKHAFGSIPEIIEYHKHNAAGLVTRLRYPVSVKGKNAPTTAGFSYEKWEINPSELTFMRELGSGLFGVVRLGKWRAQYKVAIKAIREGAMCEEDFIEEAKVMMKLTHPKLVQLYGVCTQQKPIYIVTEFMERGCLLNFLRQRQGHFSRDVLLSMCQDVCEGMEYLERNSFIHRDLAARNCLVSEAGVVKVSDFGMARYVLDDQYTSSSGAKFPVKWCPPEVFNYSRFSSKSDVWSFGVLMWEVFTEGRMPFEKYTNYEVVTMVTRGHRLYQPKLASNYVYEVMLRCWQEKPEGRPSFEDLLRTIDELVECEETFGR
The conditions noted are these: at 1 µM.

Test [14] deals with T7, Tyrosine-protein kinase Tec (Homo sapiens). The conditions noted are these: at 10 µM.
Test [15] concerns the target Angiopoietin-1 receptor (Homo sapiens) (UniProt Q02763). As to conditions: at 1 µM.
Test [16] has the same target. The conditions noted are these: at 10 µM.
Test [17] has as its target High affinity nerve growth factor receptor (Homo sapiens) (UniProt P04629). The conditions noted are these: at 1 µM.
Test [18] has the same target. The conditions noted are these: at 10 µM.
In test [19] the target is BDNF/NT-3 growth factors receptor (Homo sapiens) (UniProt Q16620). The conditions noted are these: at 1 µM.
Chain of BDNF/NT-3 growth factors receptor (Homo sapiens) (Q16620 32-822 limits assumed): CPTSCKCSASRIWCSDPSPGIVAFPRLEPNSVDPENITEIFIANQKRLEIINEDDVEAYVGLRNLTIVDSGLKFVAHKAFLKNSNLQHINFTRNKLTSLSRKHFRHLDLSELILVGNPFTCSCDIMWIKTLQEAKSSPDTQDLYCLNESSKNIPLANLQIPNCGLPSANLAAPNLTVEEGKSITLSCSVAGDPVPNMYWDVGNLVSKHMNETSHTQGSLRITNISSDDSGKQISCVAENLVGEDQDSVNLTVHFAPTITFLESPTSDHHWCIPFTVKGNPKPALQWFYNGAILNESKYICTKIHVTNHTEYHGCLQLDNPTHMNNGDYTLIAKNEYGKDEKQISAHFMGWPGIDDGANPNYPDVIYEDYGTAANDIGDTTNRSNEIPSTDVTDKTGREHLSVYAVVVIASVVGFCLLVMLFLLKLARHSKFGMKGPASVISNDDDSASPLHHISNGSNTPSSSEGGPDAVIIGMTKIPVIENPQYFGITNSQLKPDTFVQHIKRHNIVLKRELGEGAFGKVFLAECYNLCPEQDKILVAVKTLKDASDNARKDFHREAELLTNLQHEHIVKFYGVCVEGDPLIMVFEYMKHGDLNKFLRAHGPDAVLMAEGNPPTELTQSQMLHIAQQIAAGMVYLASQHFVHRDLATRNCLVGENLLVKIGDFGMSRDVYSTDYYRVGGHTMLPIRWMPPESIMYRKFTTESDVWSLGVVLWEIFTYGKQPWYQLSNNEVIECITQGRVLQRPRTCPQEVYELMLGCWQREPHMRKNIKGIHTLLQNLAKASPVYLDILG
Test [20] has as its target T3, Serine/threonine-protein kinase Nek2 (Homo sapiens). The conditions noted are these: at 1 µM.

Chain of Serine/threonine-protein kinase tousled-like 2 (Homo sapiens) (Q86UE8 whole entry, looked up): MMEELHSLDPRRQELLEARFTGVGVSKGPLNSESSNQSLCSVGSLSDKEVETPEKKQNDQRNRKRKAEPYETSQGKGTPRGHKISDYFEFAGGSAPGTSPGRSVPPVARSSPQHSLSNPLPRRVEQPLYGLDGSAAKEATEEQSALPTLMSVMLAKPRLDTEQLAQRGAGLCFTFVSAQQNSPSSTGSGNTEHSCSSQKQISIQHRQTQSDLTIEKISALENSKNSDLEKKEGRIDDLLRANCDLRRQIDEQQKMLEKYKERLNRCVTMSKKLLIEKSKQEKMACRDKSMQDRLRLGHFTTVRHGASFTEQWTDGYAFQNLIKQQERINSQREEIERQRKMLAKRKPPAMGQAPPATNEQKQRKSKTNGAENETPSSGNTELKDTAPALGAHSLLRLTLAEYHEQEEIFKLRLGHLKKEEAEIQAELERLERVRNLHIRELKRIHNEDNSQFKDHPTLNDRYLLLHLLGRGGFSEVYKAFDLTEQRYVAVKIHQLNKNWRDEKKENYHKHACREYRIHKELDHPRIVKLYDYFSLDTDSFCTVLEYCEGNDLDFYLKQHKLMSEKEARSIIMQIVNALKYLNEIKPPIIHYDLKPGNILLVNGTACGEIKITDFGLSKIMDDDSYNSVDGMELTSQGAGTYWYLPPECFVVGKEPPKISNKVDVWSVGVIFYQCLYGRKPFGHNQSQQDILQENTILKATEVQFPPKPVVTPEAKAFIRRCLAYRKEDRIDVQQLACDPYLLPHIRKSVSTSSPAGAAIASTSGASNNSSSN
Chain of Angiopoietin-1 receptor (Homo sapiens) (Q02763 whole entry): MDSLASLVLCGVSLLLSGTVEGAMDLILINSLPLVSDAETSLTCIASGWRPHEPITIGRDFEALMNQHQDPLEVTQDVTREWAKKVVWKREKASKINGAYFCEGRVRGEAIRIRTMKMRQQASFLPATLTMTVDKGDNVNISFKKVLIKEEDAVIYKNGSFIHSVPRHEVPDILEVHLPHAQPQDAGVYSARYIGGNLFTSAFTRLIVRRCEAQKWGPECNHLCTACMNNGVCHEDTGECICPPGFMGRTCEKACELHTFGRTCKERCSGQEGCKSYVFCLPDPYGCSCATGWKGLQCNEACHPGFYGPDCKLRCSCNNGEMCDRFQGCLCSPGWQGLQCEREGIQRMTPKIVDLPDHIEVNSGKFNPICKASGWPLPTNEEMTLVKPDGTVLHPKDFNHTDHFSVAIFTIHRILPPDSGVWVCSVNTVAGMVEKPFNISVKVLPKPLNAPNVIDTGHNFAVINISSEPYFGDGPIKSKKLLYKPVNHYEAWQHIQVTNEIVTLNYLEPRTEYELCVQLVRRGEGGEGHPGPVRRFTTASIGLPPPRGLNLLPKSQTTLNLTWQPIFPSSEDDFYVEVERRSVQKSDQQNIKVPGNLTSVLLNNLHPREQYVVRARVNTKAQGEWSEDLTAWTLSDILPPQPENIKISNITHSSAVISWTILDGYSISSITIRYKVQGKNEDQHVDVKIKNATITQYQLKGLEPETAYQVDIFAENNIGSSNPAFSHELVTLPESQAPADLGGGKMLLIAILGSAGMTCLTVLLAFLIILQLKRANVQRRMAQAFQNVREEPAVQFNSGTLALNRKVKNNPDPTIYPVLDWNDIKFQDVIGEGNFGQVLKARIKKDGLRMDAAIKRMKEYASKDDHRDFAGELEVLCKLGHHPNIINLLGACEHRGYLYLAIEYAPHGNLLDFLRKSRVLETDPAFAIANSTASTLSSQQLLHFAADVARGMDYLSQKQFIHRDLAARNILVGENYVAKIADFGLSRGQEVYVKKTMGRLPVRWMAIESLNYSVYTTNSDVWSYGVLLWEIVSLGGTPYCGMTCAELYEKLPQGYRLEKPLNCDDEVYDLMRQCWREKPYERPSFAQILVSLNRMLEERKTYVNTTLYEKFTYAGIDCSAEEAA
Chain of High affinity nerve growth factor receptor (Homo sapiens) (P04629 33-796 limits assumed): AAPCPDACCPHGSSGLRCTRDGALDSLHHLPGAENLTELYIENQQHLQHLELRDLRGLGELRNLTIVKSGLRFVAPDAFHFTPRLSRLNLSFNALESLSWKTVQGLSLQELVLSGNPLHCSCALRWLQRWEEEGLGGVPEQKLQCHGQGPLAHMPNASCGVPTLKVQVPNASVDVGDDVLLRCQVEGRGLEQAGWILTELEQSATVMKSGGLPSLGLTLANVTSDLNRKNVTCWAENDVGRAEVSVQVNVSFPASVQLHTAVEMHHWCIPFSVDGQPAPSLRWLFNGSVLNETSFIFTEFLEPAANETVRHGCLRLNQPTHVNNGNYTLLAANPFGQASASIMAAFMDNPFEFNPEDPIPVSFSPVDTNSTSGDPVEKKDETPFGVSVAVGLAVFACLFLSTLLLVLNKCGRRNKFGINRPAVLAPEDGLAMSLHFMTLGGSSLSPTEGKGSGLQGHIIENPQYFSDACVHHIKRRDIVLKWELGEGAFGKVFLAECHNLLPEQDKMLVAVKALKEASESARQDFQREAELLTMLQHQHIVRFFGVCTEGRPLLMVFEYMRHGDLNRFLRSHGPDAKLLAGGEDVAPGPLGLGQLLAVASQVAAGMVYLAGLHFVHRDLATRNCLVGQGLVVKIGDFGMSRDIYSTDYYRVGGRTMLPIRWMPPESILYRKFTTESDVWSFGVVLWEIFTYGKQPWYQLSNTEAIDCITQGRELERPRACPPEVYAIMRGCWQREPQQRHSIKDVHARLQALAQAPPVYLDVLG

A word on the residual activity: it is the signal under treatment as a percentage of the control signal. For the compound `Cc1cc(Nc2nc(-c3ccccc3)nc3ccccc23)n[nH]1`, the residual activity in test [1] was determined as 21%; in test [2], 4%; in test [3], 66%; in test [4] it was 50%; in test [5], 66%; in [6] it was 76%. In addition, the residual activity in [7] came to 78%; in [8], 62%; in test [9], 17%; in test [10], 72%; in test [11], 25%; in test [12], 67%. Also, the residual activity in test [13] was 38%; in test [14], 4%; in test [15] it was 77%; in [16] it was 6%; in test [17], -2%; in test [18], -1%. Further, the residual activity in test [19] was 1%.

Take `Nc1n[nH]c2nnc(-c3c(-c4ccccc4)nn4ccccc34)cc12`: the residual activity in [2] was determined as 86%; in [3], 107%; in test [4] it was 97%; in test [20] it was 91%; in test [5], 86%; in test [6], 83%. The residual activity was found to be 87% in [7]; 89% in [8]; 82% in [9]; 87% in [10]; 90% in test [11]; 86% in test [12]. For the same compound, the residual activity in test [13] turned out to be 82%; in [14], 50%; in test [15] it was 94%; in test [16], 72%; in [17], 68%; in test [18], 24%. Further, the residual activity in test [19] was 94%.

Turning to `Oc1c2ccccc2c2c3c(cccc13)N=N2`, the residual activity in test [1] came to 60%; in [2] it was 24%; in test [3], 50%; in test [4], 47%; in test [20], 86%; in [5], 81%. In addition, the residual activity in test [6] amounted to 70%; in test [7] it was 79%; in test [8], 71%; in test [9], 38%; in test [10], 75%; in test [11], 49%. Moreover, the residual activity in test [12] came to 86%; in [13] it was 89%; in test [14], 57%; in [15], 95%; in test [16], 63%; in test [17], 10%. The residual activity in test [18] was -1%; in test [19], 32%.
